The list is not random: actives were taken first. Their share in the collection is about 2.4%.
Pol iota inh: inhibitors of human DNA polymerase iota; Q9UNA4; Pol iota fluorescent replication assay, 10 min; Potency, µM (titrated, usually from 115 µM), usual class: inhibitors; hit rate 1% among 390,000; AID 588590
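Pol iota at 10 nM preincubated 15 min with compounds at room temperature; reaction started with fluorescent substrate, 50 nM final. Fluorescence read kinetically at 0 and 10 min; buffer-only wells as negative control.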
POLH inh: DNA polymerase eta (human) inhibition. Q9Y253. recombinant Pol eta, fluorescent DNA replication assay. Potency, µM (titrated, usually from 114 µM), most hits filed as inhibitors. hit rate 1.2% among 390,000. AID 588591
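Pol eta (10 nM) was preincubated with compounds for 15 min at room temperature, after which fluorescent replication substrate (50 nM final) was added to start the reaction. Fluorescence was read kinetically at 0 and 10 min.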
L3MBTL1 block: inhibitors of human L3MBTL1; Q9Y468; Potency, µM (highest dose often 57.1 µM), most hits filed as inhibitors; AlphaScreen L3MBTL1–H3K9me1 peptide binding; hit rate 0.66% among 230,000; also: nearly all actives have a fitted effect of over 60% in size
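AlphaScreen proximity signal between nickel-chelate acceptor and streptavidin donor beads (final 10 ug/mL) reports binding of 50 nM L3MBTL1 to 75 nM biotin-H3 K9me1 peptide; complex incubated with compounds 30 min at room temperature; cefsulodin titration as control.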
POLK inh: blocks human DNA polymerase kappa activity. purified Pol kappa, fluorescent DNA synthesis assay, 10 min. Potency, µM (highest dose often 107 µM), usual class: inhibitors. hit rate 0.53% among 400,000. AID 588579
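10 nM Pol kappa was preincubated with compounds for 15 min at room temperature. Reaction started with 50 nM (final) substrate. Fluorescence read kinetically at 0 and 10 min.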
POLB inh: DNA polymerase beta (human) inhibition; P06746; Pol beta primer extension/strand displacement, fluorescence kinetic; Potency, µM (titrated, usually from 114 µM), usual class: inhibitors; hit rate 1.3% among 340,000; AID 485314
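Values derive from four-parameter Hill fits of normalized kinetic data: reads at 0 and 10 min following addition of 50 nM substrate to 10 nM Pol beta preincubated 15 min with compound.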
TbPGK inh: TbPGK inhibition, hit validation | shares compounds with POLK inh | TbPGK coupled GAPDH assay, Kinase-Glo luminescence | Potency, µM (top dose mostly 57.5 µM), usual class: inhibitors | hit rate 79% among 500 | AID 686980; also: nearly all actives have a fitted effect of over 65% in size
Target sequence (P07378 whole entry, looked up): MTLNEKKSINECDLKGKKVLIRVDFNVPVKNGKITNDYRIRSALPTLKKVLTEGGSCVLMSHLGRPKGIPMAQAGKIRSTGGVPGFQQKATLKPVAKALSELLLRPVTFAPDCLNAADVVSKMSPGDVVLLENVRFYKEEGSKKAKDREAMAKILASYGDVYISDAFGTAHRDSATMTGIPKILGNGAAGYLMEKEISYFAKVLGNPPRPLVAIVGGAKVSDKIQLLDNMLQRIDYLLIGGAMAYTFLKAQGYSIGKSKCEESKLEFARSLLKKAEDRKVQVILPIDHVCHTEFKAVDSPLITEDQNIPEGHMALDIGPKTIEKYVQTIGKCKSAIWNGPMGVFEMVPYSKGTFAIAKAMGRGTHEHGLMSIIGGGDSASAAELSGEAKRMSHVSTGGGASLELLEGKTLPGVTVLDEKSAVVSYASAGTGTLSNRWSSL
Pol iota confirm: Confirm cherry-picked inhibitors of human polymerase iota. Pol iota primer extension, TAMRA/BHQ fluorescence. Potency, µM, most hits filed as inhibitors. hit rate 77% among 1,500. shares compounds with POLK inh
Large screens that a line does not name were inactive (follow-up assays come after a bar, where shown). Calls follow the shape of the dose curve; as a rule, active = well fitted curve in the direction sought with a large enough effect; inconclusive = small, poorly fitted or top-dose-only effect, or another doubt; inactive = no such curve, though single readings can be large; an effect the other way counts as inactive or inconclusive.

Cc1ccc(NC(=O)CN2C(=O)S/C(=C\c3cccn3-c3cccc(C(=O)O)c3)C2=O)c(C)c1	Pol iota inh inconclusive, POLH inh 3.55µM, L3MBTL1 block inconclusive, POLK inh inconclusive, POLB inh 10µM | TbPGK inh 9.19µM
O=C(N/N=C/c1cccnc1)c1cc(O)c(O)c(O)c1	Pol iota inh inconclusive, POLK inh inconclusive, POLB inh inconclusive (no result: L3MBTL1 block) | Pol iota confirm 23.8
Cc1ccc(NC(=O)c2sccc2C)nc1	none (no result: L3MBTL1 block) | TbPGK inh 13µM
O=C(NNC(=O)c1cc(-c2ccncc2)nc2ccccc12)c1ccccc1O	Pol iota inh inconclusive (no result: POLB inh) | Pol iota confirm 37.7
CC(C)CC1C(=O)N(Cc2cn(Cc3ccco3)nn2)CCS(=O)(=O)N1Cc1ccc(-c2cccc(N(C)C)c2)cc1 (configuration not stated)	none (no result: Pol iota inh, L3MBTL1 block, POLK inh, POLB inh)
CCN1CCN(Cc2ccc(NC(=O)c3ccc(C)c(NC(=O)N4CCNC4=O)c3)cc2C(F)(F)F)CC1	Pol iota inh inconclusive, POLH inh inconclusive | TbPGK inh 25.9µM
Cc1occc1C(=O)O/N=C(\N)c1ccccc1	none | TbPGK inh 18.3µM
O=C(NC1(C(F)(F)F)C(=O)Nc2c1c(=O)[nH]c(=O)n2-c1ccccc1)c1ccccc1Cl (configuration not stated)	none (no result: L3MBTL1 block)
O=C(O)CCCN1C(=O)/C(=C/c2ccc(-c3nc4ccccc4s3)o2)SC1=S	Pol iota inh inconclusive, POLH inh 3.16µM, L3MBTL1 block inconclusive, POLK inh 50.1µM, POLB inh 12.6µM | TbPGK inh inconclusive
CCOc1ccc(NC(=O)CSc2nc3c(c(=O)[nH]2)CCCC3)cc1	none (no result: L3MBTL1 block)
CCn1c(C)nc2cc(C(=O)N/N=C/c3ccccc3)ccc21	none
Cc1cc(C)cc(OCC(=O)NNC(=O)c2cc3ccccc3o2)c1	none
CSCC[C@H](NC(=O)[C@H](Cc1ccc(OS(=O)(=O)O)cc1)NC(=O)[C@@H](N)CC(=O)O)C(=O)NCC(=O)N[C@@H](Cc1c[nH]c2ccccc12)C(=O)N[C@@H](CCSC)C(=O)N[C@@H](CC(=O)O)C(=O)N[C@@H](Cc1ccccc1)C(N)=O	none (no result: Pol iota inh, POLH inh, L3MBTL1 block, POLB inh)
CC(=O)c1c(C)oc2ccc(NS(=O)(=O)c3ccc(F)cc3C)cc12	none (no result: L3MBTL1 block)
CCc1ccccc1NS(=O)(=O)c1ccc(NC(=O)N2CCCC2)cc1	none (no result: L3MBTL1 block)
Cc1ccccc1Nc1nc(N)nc(COC(=O)c2ccccc2)n1	none
CCC(C(=O)NCc1ccccc1Cl)n1c(=O)c2cccn2c2ccccc21 (configuration not stated)	none (no result: L3MBTL1 block)
Cc1ccc(-c2cc(C(=O)Nc3ccc(S(=O)(=O)N4CC(C)OC(C)C4)cc3)[nH]n2)c(O)c1 (configuration not stated)	Pol iota inh 39.8µM, POLK inh inconclusive, POLB inh 17.8µM | Pol iota confirm 75.2
CCOc1ccc(C(=O)Nc2cc(C)ccn2)cc1	none (no result: L3MBTL1 block) | TbPGK inh 16.3µM
Cc1noc(/C=C/c2ccccc2F)c1S(=O)(=O)N1CCC(C(=O)N(C)Cc2ccco2)CC1	none (no result: L3MBTL1 block)
C/C(=N\NC(=O)c1cccc(O)c1)c1cccc(NC(=O)c2ccc(F)cc2)c1	none (no result: L3MBTL1 block)
C/C(=N\Nc1nnc2c3ccccc3n(C)c2n1)c1ccc(C)o1	none
Cc1cc(C)c2nc(C)cc(N/N=C/c3ccc(O)cc3)c2c1	Pol iota inh inconclusive, POLH inh 31.6µM, POLK inh inconclusive, POLB inh 25.1µM | Pol iota confirm inconclusive
O=C(N/N=C/C=C\c1ccccc1[N+](=O)[O-])c1cc(-c2ccc3ccccc3c2)n[nH]1	Pol iota inh inconclusive, POLH inh inconclusive, POLB inh 17.8µM | Pol iota confirm 37.7
CCn1cc(C(=O)OCC(=O)Nc2ccc(C)c(Cl)c2)c(=O)c2ccc(C)nc21	none (no result: L3MBTL1 block)
COc1ccccc1NC(=O)c1sc2nc(N3CCOCC3)c3c(c2c1N)CC(C)(C)OC3	none (no result: L3MBTL1 block)
O=C1C=C(c2c(O)ccc3ccccc23)c2ccccc2C1=O	Pol iota inh 3.55µM, POLH inh 20µM (no result: L3MBTL1 block, POLB inh) | Pol iota confirm 84.4
Cc1ccc(N2CC(NC(=O)/C=C\c3ccc4c(c3)OCO4)CC2=O)cc1 (configuration not stated)	none (no result: L3MBTL1 block)
c1ccc(-c2cn3c(n2)-c2ccccc2C3)cc1	POLH inh inconclusive | TbPGK inh 14.6µM
COc1ccc(N(CC(=O)NCc2ccco2)S(C)(=O)=O)cc1	none
CS(=O)(=O)Nc1ccc(C(=O)Nc2ccccc2-c2ccccc2)cc1	none
COCCn1c(C)cc(C(=O)CN2C(=O)C(=O)N(CCC3=CCCCC3)C2=O)c1C	none (no result: Pol iota inh, L3MBTL1 block, POLK inh, POLB inh)
Cc1ccc(OCc2nc(-c3ccc(C(=O)NCCc4ccc(Cl)cc4)cc3)oc2C)cc1	none (no result: L3MBTL1 block)
O=C1C=CC(=O)c2c(O)c(CO)c(CO)c(O)c21	Pol iota inh 3.16µM, POLH inh 1µM, POLK inh 3.55µM (no result: L3MBTL1 block, POLB inh) | TbPGK inh 8.19µM
CC(C)N1CCc2c(sc(NC(=O)C3CC3)c2-c2nc3ccccc3s2)C1	none (no result: Pol iota inh, POLH inh, L3MBTL1 block, POLK inh, POLB inh) | Pol iota confirm 42.3
C=C(C)C(=O)OCCCCCCOc1ccc(C(=O)O)cc1	Pol iota inh 14.1µM, POLH inh 35.5µM, POLK inh 25.1µM, POLB inh 70.8µM | TbPGK inh 9.19µM
Cc1ccc2nc(-c3ccccc3)cn2c1	none | TbPGK inh 11.6µM
CCOC(=O)N1CCc2c(sc3c2c(=O)n(CCc2ccccc2)c(=O)n3Cc2ccc(C)cc2C)C1	none (no result: L3MBTL1 block)
COc1ccccc1NS(=O)(=O)c1cc(NC(=O)CNC(=O)c2ccccc2)ccc1C	none
O=C(Nc1cc(Cl)ccc1Cl)c1noc2c1CCCC2	none (no result: L3MBTL1 block)
CCOC(=O)CN1C(=O)S/C(=C/c2ccco2)C1=O	none
C=C1C=CS(=O)(=O)N(C(CC(C)C)C(=O)OC)C1 (configuration not stated)	none (no result: POLH inh, L3MBTL1 block, POLB inh)
COc1ccc(Cn2c(-c3ccccc3)nc3c(c(=O)c4ccccc4n3C)c2=O)cc1	POLH inh inconclusive | Pol iota confirm 42.3
COc1ccc(OC)c(NC(=O)Cn2c(=O)cc(-c3ccccc3)c3c(C)nn(C)c32)c1	POLH inh inconclusive, POLB inh inconclusive (no result: L3MBTL1 block) | Pol iota confirm 47.4
O=C(CNc1ccc2ccccc2c1)N/N=C/C=C/c1cccc([N+](=O)[O-])c1	Pol iota inh inconclusive, POLH inh 15.8µM, POLB inh inconclusive | Pol iota confirm 75.2
CC1=C(C#N)C(c2ccoc2)C(C(=O)OCc2ccccc2)=C(N)S1 (configuration not stated)	Pol iota inh inconclusive
Cc1ccccc1C(=O)O/N=C(\N)c1ccccc1	none (no result: L3MBTL1 block) | TbPGK inh 14.6µM
O=c1nc2c(O)cccn2c2c1c(=O)[nH]c1ccccc12	Pol iota inh inconclusive, POLH inh inconclusive, POLK inh inconclusive, POLB inh inconclusive | Pol iota confirm 42.3

Screening data as filed in PubChem.
